From PubChem
Hits are enriched below; roughly 2.2% of the tested compounds scored in any of these assays.
PLK1 inh: human PLK1 kinase inhibitors, primary screen, biochemical, TR-FRET; 97,000 tested, 0.53% active; Serine/threonine-protein kinase PLK1 (Homo sapiens), P53350; inhibition, % at 10 µM; recombinant PLK1 kinase, TR-FRET peptide phosphorylation;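 active = inhibition of 50% or more in the single-concentration screen; inactive = inhibition below 50%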;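 note: 0% = DMSO max control and 100% = H-89 dihydrochloride min control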
Target sequence (P53350 whole entry, looked up): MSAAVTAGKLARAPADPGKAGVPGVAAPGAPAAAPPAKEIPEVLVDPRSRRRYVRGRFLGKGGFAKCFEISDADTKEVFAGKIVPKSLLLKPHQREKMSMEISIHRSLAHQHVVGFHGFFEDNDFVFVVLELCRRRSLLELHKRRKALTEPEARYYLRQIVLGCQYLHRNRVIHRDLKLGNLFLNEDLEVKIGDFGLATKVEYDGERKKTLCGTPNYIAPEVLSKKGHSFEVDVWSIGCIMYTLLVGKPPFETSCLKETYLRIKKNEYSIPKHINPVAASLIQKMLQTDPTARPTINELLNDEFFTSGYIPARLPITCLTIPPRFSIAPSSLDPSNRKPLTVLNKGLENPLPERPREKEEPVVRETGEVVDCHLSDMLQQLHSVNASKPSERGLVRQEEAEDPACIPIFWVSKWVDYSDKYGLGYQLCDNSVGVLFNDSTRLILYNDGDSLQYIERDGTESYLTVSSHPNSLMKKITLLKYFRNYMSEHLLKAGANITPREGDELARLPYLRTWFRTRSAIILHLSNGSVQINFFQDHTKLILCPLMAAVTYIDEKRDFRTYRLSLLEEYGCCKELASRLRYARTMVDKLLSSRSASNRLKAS
NFkB transloc pot: enhancers of NFkB p65 translocation in HUVEC – imaging, IL-1B stimulus, high-content imaging, primary screen; HUVEC IL-1B NFkB p65 nuclear translocation imaging; activation, % at 2 µM; 94,000 tested, 0.3% active; AID 819, 2007;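 active = activation above 40%, about the mean plus 3 SD, also judged a hit on visual image review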;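 note: percent activation is computed from the nuclear over cytoplasmic p65 intensity ratio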
IL1B NFkB inh: inhibitors of IL-1B driven NFkB p65 nuclear import, primary screen, imaging, HUVEC, IL-1B stimulus, high-content imaging; 94,000 tested, 0.43% active; inhibition, % at 2 µM; HUVEC IL-1B NFkB p65 nuclear translocation imaging;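 active = inhibition above about 30% together with a positive call from visual inspection of the well image, limit read from the data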;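 note: nuclear over cytoplasmic p65 intensity ratio measured by imaging; 0% = IL-1B stimulated DMSO wells and 100% = unstimulated DMSO wells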
HUVEC tox IL1B: cytotoxicity in IL-1B stimulated HUVEC, primary screen, cytotoxicity control for IL-1B NFkB translocation project, imaging, Hoechst nuclear count, IL-1B stimulus | HUVEC cell count loss | cell count reduction, % at 2 µM | 94,000 tested, 0.41% active | AID 845, 2007;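 active = cell count reduction more than 3 SD above the screen-wide mean, cut at about 70% in these data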;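 note: normalized per plate to untreated control cells as the no-loss baseline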
Pyk2 oligo antag: antagonists of Pyk2 self-association, primary screen, Q293 cells, FERM NanoBiT luminescence, HTS; z-score (the deposit names both 25 µM and 10 µM); 99,000 tested, 0.83% active; hits give low values; Protein-tyrosine kinase 2-beta (Homo sapiens), Q14289;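 active = Z-score of -3 or lower, scaled per plate to the spread of control and sample wells; inactive = z-score above -3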;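 note: negative z-score means lost luminescence so less FERM oligomerization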
Plk1 PBD FP: Plk1 polo box domain binding inhibitors, primary screen, biochemical, fluorescence polarization; 97,000 tested, 0.13% active; Plk1 PBD phosphopeptide binding; inhibition, %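 (tested at about 20 µM)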; in the data active = inhibition above about 34%, passing the limit was not always enough
The depositor's hits bear a star; / = no result given.

SMILES | PLK1 inh | NFkB transloc pot | IL1B NFkB inh | HUVEC tox IL1B | Pyk2 oligo antag | Plk1 PBD FP
CCCCc1ccc(Nc2ncnc3nc[nH]c23)cc1 | 32 | -14 | 14 | -1 | / | 11
COCCn1c(SCC(=O)Nc2ccc(Cl)cn2)nc2ccccc21 | 3 | 14 | -14 | -2 | -1.8 | 1
COC(=O)/C(=C\Nc1ccc(Cl)c2ccccc12)c1ncc(C(F)(F)F)cc1Cl | -15 | -1 | 1 | 20 | -3.4* | -7
Cc1oc(-c2ccc(Cl)cc2)nc1CS(=O)CC(=O)NCCN1CCCC1 (configuration not stated) | 60* | / | / | / | / | -2
Cc1cc(=O)c2cccc(Br)c2[nH]1 | -8 | -30 | 30* | 90* | -0.92 | 7
CC(=O)c1cccc(NC(=S)NC(=O)CC(C)(C)C)c1 | -12 | -2 | -3 | 7 | 1.6 | -40
Cc1ccc(C(=O)OCn2ncc(Cl)c(Cl)c2=O)cc1 | -15 | -79 | 79* | 20 | 0.48 | -30
CC(=O)c1cc(F)c(N2CCN(C(=O)COc3ccccc3F)CC2)cc1C | -14 | -17 | 17 | 6 | -0.17 | -11
CCC(C)NC(=O)CSc1nnc(-c2cc(-c3ccc(C)cc3)nc3ccccc23)n1N (configuration not stated) | -16 | 73* | -73 | 0 | 0.02 | 11
CCCS(=O)(=O)N1CCCC(C(=O)NC2CCCC(C)C2C)C1 (configuration not stated) | 0 | 7 | -7 | -13 | 0.79 | 4
COc1ccc(-c2oc(NC(=O)CSc3ncn[nH]3)c(C#N)c2-c2ccc(OC)cc2)cc1 | -7 | 8 | -8 | 1 | -4* | -40
Cc1ccc(N(CC(=O)NC2CCCC2)C(=O)CCCC(=O)Nc2ccccn2)cc1C | 58* | 4 | -4 | -6 | -0.01 | -5
Cc1ccc(C2CC2C(=O)NNC(=S)Nc2cccc(Cl)c2)cc1 (configuration not stated) | -3 | -6 | 6 | 71* | -1.4 | 5
Cc1ccc(C(=O)/C=C/c2ccc(Br)cc2)o1 | -9 | 16 | -16 | 2 | 0.05 | 25
COCCN1C(=O)c2ccccc2C(C(=O)Nc2ccc3c(c2)OCCO3)C1c1ccc(F)cc1 (configuration not stated) | -12 | 5 | -5 | -6 | -3.4* | 18
O=C(CSc1nnc(Nc2ccccc2)s1)Nc1ccc(S(=O)(=O)N2CCOCC2)cc1 | -3 | -3 | 3 | -2 | -2.7 | 14
CC12C=CC3(O1)C(C(=O)N(c1cccnc1)C3C(=O)NC1CCCCC1)C2C(=O)Nc1ccccc1 (configuration not stated) | -4 | -31 | 31* | -31 | -0.03 | 1
COC(=O)/C(=C(/F)SCC(C)=O)C(F)(F)F | -9 | 14 | -14 | -67 | / | -29
Cc1ccc(C(=O)Nc2ccc([N+](=O)[O-])cn2)o1 | / | / | / | / | -0.33 | /
COc1ccc(C2c3c(-c4ccccc4O)n[nH]c3C(=O)N2CCc2ccc(OC)c(OC)c2)cc1 (configuration not stated) | -15 | -9 | 9 | -2 | -3.5* | -21
CCOC(=O)C1CCC2(CC1)C(C#N)=C(N)Oc1n[nH]c(C)c12 (configuration not stated) | 70* | -4 | 4 | -24 | 0.04 | -14
O=c1c2c3c(sc2nc2sc(C4CC4)nn12)CCCC3 | -7 | -88 | 88* | 78* | 1.2 | 9
O=[N+]([O-])/C=C/c1c(OCc2ccccc2)ccc2ccccc12 | -5 | -9 | 9 | -22 | 1.5 | -16
Cc1ccc(-c2nc(CS(=O)CC(=O)NCCN(CC(C)C)CC(C)C)c(C)o2)cc1 (configuration not stated) | -13 | -2 | 2 | 4 | 0.4 | -1
COc1cc(S(=O)(=O)N2CCCCC2)ccc1NC(=O)c1ccc(F)cc1 | -5 | 34 | -34 | -26 | 0.08 | 15
SMILES | PLK1 inh | NFkB transloc pot | IL1B NFkB inh | HUVEC tox IL1B | Pyk2 oligo antag | Plk1 PBD FP
Cc1oc(-c2cccc(Cl)c2)nc1CN1CCC(C(=O)NCCCN2CCCC2=O)CC1 | -6 | 0 | 0 | -71 | / | -23
Cn1cc(C(=O)c2ccc(Cl)cc2Cl)cc1C(=O)N/N=C(\N)COc1cccc(C(F)(F)F)c1 | -13 | 28 | -28 | -23 | 0.95 | -1
Cc1ccc(OCC(=O)N2CCCCCC2)c(C)c1 | -5 | 21 | -21 | 86* | 1.2 | 5
CCCS(=O)(=O)N1CCC(C(=O)NC2CCCC(C)C2C)CC1 (configuration not stated) | -8 | 46* | -46 | -14 | -0.32 | 23
NC(=O)C1(N2CCCCC2)CCN(C(=O)c2cccs2)CC1 | -5 | 40* | -40 | 8 | / | -3
Oc1ccccc1N=Nc1nc(-c2ccccc2)c(-c2ccccc2)[nH]1 | -11 | -1 | 1 | 4 | -3.8* | -26
CCOC(=O)c1nn(-c2cccc(Cl)c2)c(C)c1C(C)=O | -7 | -14 | 14 | 6 | -0.2 | -16
COc1cc(/C=C/C(=O)c2c(O)ccc3c(C)cc(=O)oc23)ccc1O | -6 | 9 | -9 | -2 | -3* | -17
Cc1ccc(NC(=O)CSC2=C(C#N)C(c3ccco3)C3=C(CC(C)(C)CC3=O)N2)cc1 (configuration not stated) | -10 | 35 | -35 | -31 | -3.4* | 6
Cc1c(C=O)c2ccccc2n1CC(=O)N1CCc2ccccc2C1 | -7 | 3 | -3 | -11 | 3.2 | -21
CC(C)CN1C(=O)c2ccccc2C1(O)Cc1ccccc1 (configuration not stated) | -4 | 1 | -1 | -19 | 0.51 | -13
COCCn1c(CN2CCN(C)CC2)nc2c1c(=O)n(C)c(=O)n2C | 66* | / | / | / | / | -23
Cc1nc2ccc(Nc3nc4cc(S(=O)(=O)N5CCOCC5)ccc4o3)cc2s1 | -3 | 6 | -6 | -22 | -1.5 | -29
Cc1ccc(OCC(=O)Nc2sc3c(c2C#N)CCC3)cc1 | -3 | 59* | -59 | 25 | -0.67 | -6
O=C(Nc1ccc(Cl)cn1)c1ccc(-c2ccc(Cl)c(Cl)c2)o1 | -16 | 0 | 0 | 4 | 1.1 | 0
CCOC(=O)Cc1csc(NC(=O)COc2ccc(OC)cc2)n1 | -17 | -4 | 4 | -2 | / | 32
COc1ccccc1OCC(=O)Nc1oc(-c2ccccc2)c(-c2ccccc2)c1C#N | -10 | 2 | -2 | -32 | -3.7* | -10
Cc1cc(NC(=O)CC(C)(C)C)nc2c1c(=O)oc1ccccc12 | -11 | -24 | 24 | -11 | -0.19 | 6
CN(Cc1ccccc1)C(=O)c1ccccc1NC(=O)c1ccco1 | -10 | 42* | -42 | 88* | 0.19 | -4
CC(=O)OC1c2ccccc2C(=O)N1Cc1ccccc1 (configuration not stated) | 5 | 6 | -6 | -33 | / | 11
CCOC(=O)C1=C(c2ccccc2)NC(SCC(=O)Nc2cccc(C)c2)=C(C#N)C1c1ccco1 (configuration not stated) | -7 | 5 | -5 | -4 | -4* | -7
